The values below come from PubChem BioAssay (NCATS).

Test [1] can be described thus: Cell Viability - SK-N-SH (AID 435; calls by dose curve;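 note: potency is the fitted concentration of half-maximal effect; compound exposure lasted 40 h at 37 °C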). The following applies: SK-N-SH neuroblastoma cell viability qHTS. The method, boiled down:
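SK-N-SH neuroblastoma cells (1500/well) treated 40 h at 37 °C in complete medium; viability read as cellular ATP by CellTiter-Glo luminescence. Normalized to DMSO and 100 uM tamoxifen; AC50 from Hill fits of qHTS concentration-response.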
(In general: qHTS replaces the single test concentration by a dilution series.)

Test [2] is described as follows: Cell Viability - N2a (AID 540).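 Note: plate controls were DMSO alone for no effect and tamoxifen control for full effect; nearly all actives have a fitted effect of over 45% in size.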 The note with it: N2a mouse neuroblastoma cell viability; activity change, negative = cytotoxicity: at 92.2 µM (top of the series). The method, boiled down:
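N2a mouse neuroblastoma, 1500 cells/well, 5 hr settle; compound 40 hr, 37 °C; CellTiter-Glo 20 min RT; luminescence; Hill-fit AC50.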

Test [3] can be described thus: Cell Viability - Renal Proximal Tubule (AID 545). Note: nearly all actives have a fitted effect of over 40% in size. The following applies: renal proximal tubule cells viability; series mostly up to 91.7 µM. The method, boiled down: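 Rat renal proximal tubule primary cells, 1000/well, exposed to compounds for 40 hr at 37 °C in complete medium; cellular ATP read by CellTiter-Glo luminescence. AC50 from concentration-response fitted with standard Hill equation.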

Test [4] can be described thus: Cellular Toxicity (caspase-3) Jurkat (AID 655).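 Note: cells exposed to compound for 16 h at 37 °C before reading.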 The following applies: Jurkat caspase-3 activation, luminescence; caspase-3 activation: at 92.2 µM (top of the series), DMSO = 0%, tamoxifen = 100%. The method, boiled down: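 Jurkat cells (5000/well) in complete medium exposed 16 h at 37 C; caspase-3/7 activity read by Caspase-Glo luminescence after 20 min at room temperature. Normalized to DMSO and 100 uM tamoxifen; AC50 from Hill fits.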

A short description of test [5]: Cellular Toxicity (caspase-3) MRC-5 (AID 659). The note with it: MRC-5 cells, luminescence, normalized: DMSO 0%, 10 µM staurosporine 100%; series mostly up to 91.7 µM. The method, boiled down: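 Luminescent Caspase-Glo 3/7 read-out (1 h, room temperature) after a 16 h, 37 °C compound exposure of MRC-5 lung fibroblasts at 1500 cells/well. Concentration-response AC50 from Hill equation; 0% DMSO, 100% 10 uM staurosporine.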

For test [6], the target named is Cytochrome P450 3A4 (Homo sapiens) (UniProt P08684). The test can be described thus: qHTS Assay for Inhibitors and Substrates of Cytochrome P450 3A4 (AID 884). Note: % is set by controls: 0 for no effect and ±100 for the full control effect; nearly all actives have a fitted effect of over 50% in size. The note with it: recombinant CYP3A4, Luciferin-PPXE luminescence; series mostly up to 57.1 µM. The method, boiled down: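 Luminescent readout of luciferin produced by CYP3A4 (20 nM) dealkylation of Luciferin-PPXE, 25 uM (its KM). NADPH-driven reaction ran 60 min at RT after 10 min compound preincubation; data scaled to 57 uM ketoconazole as 100% inhibition.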
Cytochrome P450 3A4 (Homo sapiens), sequence (P08684 whole entry, looked up): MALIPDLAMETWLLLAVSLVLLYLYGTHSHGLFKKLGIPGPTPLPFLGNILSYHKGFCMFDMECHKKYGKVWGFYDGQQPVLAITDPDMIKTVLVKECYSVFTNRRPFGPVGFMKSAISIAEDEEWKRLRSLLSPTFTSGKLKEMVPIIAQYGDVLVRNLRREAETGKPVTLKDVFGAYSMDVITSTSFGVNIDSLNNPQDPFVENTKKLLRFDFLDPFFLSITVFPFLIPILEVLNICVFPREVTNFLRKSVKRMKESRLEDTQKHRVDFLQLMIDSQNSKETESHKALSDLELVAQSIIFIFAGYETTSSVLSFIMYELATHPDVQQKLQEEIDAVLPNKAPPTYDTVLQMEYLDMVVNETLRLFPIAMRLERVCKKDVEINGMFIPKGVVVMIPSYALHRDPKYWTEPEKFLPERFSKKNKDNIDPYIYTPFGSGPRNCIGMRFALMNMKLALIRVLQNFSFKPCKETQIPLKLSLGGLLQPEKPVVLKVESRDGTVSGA

A short description of test [7]: Cell Viability - LYMP2-001 (AID 921).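 Note: 0% = DMSO only and full inhibition = tetraoctylammonium bromide control wells; nearly all actives have a fitted effect of over 70% in size.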 The following applies: LYMP2-001 lymphoblastoid cell viability; series mostly up to 92.2 µM. In short, it runs like this: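 Human lymphoblastoid LYMP2-001 cells, 2500 per well, in complete medium, treated 24 h at 37 C. Viability from cellular ATP by CellTiter-Glo luminescence; AC50 from Hill-equation fits of qHTS concentration-response.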

A short description of test [8]: MultiTox-Fluor Cytotoxicity Assay - LYMP1-002 - Dead Cells (AID 960).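 Note: 0% = DMSO and 100% = tetraoctylammonium bromide; nearly all actives have a fitted effect of over 60% in size.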 The following applies: LYMP1-002 lymphoblastoid cells, dead-cell protease fluorescence; series mostly up to 46.1 µM. In short, it runs like this:
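Readout: fluorescence at 485/520 from cell-impermeant bis-AAF-R110 cleaved by proteases leaking from damaged cells. LYMP1-002 lymphoblastoid line, 16 hr compound treatment at 37 C, concentration-response in qHTS format; Hill-equation AC50 values.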

The nature of test [9]: Cell Viability - LYMP2-005 (AID 967).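 Note: plate controls were DMSO only for no effect and 92 µM tetraoctylammonium bromide control for full effect.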 The following applies: LYMP2-005 lymphoblastoid cell viability; series mostly up to 92.2 µM. In short, it runs like this: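 Human lymphoblastoid LYMP2-005 cells, 2,500 per well in complete medium, rested 5 h at 37C then compound-treated 24 h at 37C. Intracellular ATP read by CellTiter-Glo luminescence after 30 min at room temperature; AC50 from Hill-equation fits of concentration-response data.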

Test [10] can be described thus: Cell Viability - LYMP2-015 (AID 971).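 Note: 0% = DMSO only and full effect = 92 µM tetraoctylammonium bromide; nearly all actives have a fitted effect of over 55% in size.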 The following applies: LYMP2-015 lymphoblastoid cell viability; series mostly up to 92.2 µM. In short, it runs like this:
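qHTS cytotoxicity: 2500 cells/well, 5 hr 37 C, compound 24 hr 37 C, CellTiter-Glo 30 min RT, luminescence. Loss of ATP = toxicity; AC50 via standard Hill fit.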

A short description of test [11]: Cell Viability - LYMP2-002 (AID 977).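 Note: compound exposure lasted 24 h at 37 °C; plate controls were DMSO only for no effect and 92 µM tetraoctylammonium bromide for full effect.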 The following applies: LYMP2-002 lymphoblastoid cell viability, qHTS; series mostly up to 92.2 µM. In short, it runs like this: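 Human lymphoblastoid cells (2500/well) in complete medium were preincubated 5 hr at 37 C, then exposed to compounds for 24 hr at 37 C. Intracellular ATP was read by CellTiter-Glo luminescence; AC50 came from Hill-equation concentration-response fits.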

Test [12] is described as follows: Cell Viability - LYMP2-010 (AID 981). Note: % is set by controls: 0 for no effect and ±100 for the full control effect; nearly all actives have a fitted effect of over 55% in size. The following applies: LYMP2-010 lymphoblastoid cell viability, qHTS; series mostly up to 92.2 µM. In short, it runs like this: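 qHTS cytotoxicity, 1536-well: 2500 cells/well, 5 hr settle, 24 hr compound at 37 C, CellTiter-Glo 30 min RT, luminescence read. Decrease in ATP = toxicity; AC50 via standard Hill equation. Positive control tetraoctylammonium bromide.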

Test [13] is described as follows: Cell Viability - LYMP2-020 (AID 986).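 Note: plate controls were DMSO only for no effect and tetraoctylammonium bromide at 92 µM for full effect; nearly all actives have a fitted effect of over 55% in size.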 The following applies: series mostly up to 92.2 µM. The method, boiled down: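 qHTS, 2500 cells/well; 5 hr then 24 hr compound exposure, 37 C; CellTiter-Glo luminescence after 30 min RT; ATP decrease taken as cytotoxicity; AC50 via Hill equation; tetraoctylammonium bromide positive control.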
Test [14] can be described thus: Cell Viability - LYMP2-022 (AID 987).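 Note: 0% = DMSO alone and full effect = tetraoctylammonium bromide at 92 µM; nearly all actives have a fitted effect of over 55% in size.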 The following applies: LYMP2-022 lymphoblastoid cell viability; series mostly up to 92.2 µM. In short, it runs like this:
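Luminescent ATP read-out (CellTiter-Glo, 30 min, RT) after 24 hr, 37 C compound exposure of 2500 human lymphoblastoid cells/well in complete medium. Cytotoxicity taken as concentration-dependent ATP loss; AC50 from standard Hill equation.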

A short description of test [15]: qHTS assay for small molecule agonists of retinoid X receptor alpha signaling (AID 588544). The note with it: HEK293T RXRa-UAS-bla, beta-lactamase reporter, 18 h; 530 nm emission.
The target in test [16] is Thyroid hormone receptor beta (Homo sapiens) (UniProt P10828). The test can be described thus: qHTS assay for small molecule agonists of thyroid hormone receptor beta signaling (AID 588545; calls by dose curve;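 note: 0% = DMSO only and 100% = 10 nM T3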). The note with it: TR-UAS-bla GripTite HEK 293, beta-lactamase ratio, agonist mode, 18 h; series mostly up to 76.7 µM. In short, it runs like this:
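TR-UAS-bla-GripTite HEK 293 cells in medium with 2% charcoal/dextran FBS, 0.1 mM NEAA and 1 mM sodium pyruvate were treated with titrated compounds for 18 hrs at 37 C. Beta-lactamase reporter was read with CCF4 dye (ex 405, em 460/530 nm); EC50 from Hill fits.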

Test [17] in a line: qHTS assay for small molecule antagonists of retinoid X receptor alpha signaling (AID 588546; active = well fitted inhibition curve with a large enough effect in the signal ratio, with a control signal flat, not every such curve was filed as active; the % refers to the signal ratio;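 note: cells stimulated with 9-cis-retinoic acid as agonist; % is set by controls: 0 for no effect and ±100 for the full control effect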). The note with it: HEK293T RXRa-UAS-bla, beta-lactamase ratio, antagonist mode; measured here: W530 green channel, cytotoxicity proxy. In short, it runs like this:
(§1)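 Beta-lactamase reporter inhibition, read as CCF4 fluorescence ratio (ex 405, em 460/530 nm) after 2 h at RT. HEK293T UAS-bla cells, 2500/well, were stimulated with 9-cis-RA at 500 or 100 nM final alongside test compound for 18 h at 37 C.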

Test [18] addresses Retinoic acid receptor RXR-alpha (Homo sapiens) (UniProt P19793). The description is as above. The following applies: HEK293T RXRa-UAS-bla, beta-lactamase ratio, antagonist mode. In short, it runs like this: as §1
Test [19] addresses Thyroid hormone receptor beta (Homo sapiens) (UniProt P10828). The test can be described thus: qHTS assay for small molecule antagonists of thyroid hormone receptor beta signaling (AID 588547; active = well fitted inhibition curve with a large enough effect in the signal ratio, with a control signal flat, not every such curve was filed as active; the % refers to the signal ratio;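 note: cells stimulated with 0.4 nM T3 agonist during compound exposure; % is set by controls: 0 for no effect and ±100 for the full control effect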). The following applies: TR-UAS-bla HEK293, beta-lactamase ratio, antagonist mode, 18 h. The method, boiled down:
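Inhibition of T3-driven (0.4nM final) beta-lactamase reporter activity was measured over 0.59 nM to 92 uM compound after 18 h at 37 C. The cells were GripTite HEK293 TR-UAS-bla in charcoal/dextran-stripped serum, with CCF4 ratio read-out and IC50 from Hill fits.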

Test [20] has as its target Tumor necrosis factor (Homo sapiens) (UniProt P01375). The test can be described thus: qHTS assay to identify small molecules that stimulate Tumor Necrosis Factor-alpha (TNF-alpha) secretion (AID 651757; active = well fitted curve in the direction sought with a large enough effect in the signal ratio; the % refers to the signal ratio; note: 0% is about no effect). The following applies: Human cells, HTRF 665/615 ratio; series mostly up to 92.2 µM. In short, it runs like this:
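THP-1 cells, 3000/well; compound 17 hrs, 37 C; add cryptate/XL665 anti-TNF-alpha antibody pair; 3 hr RT; TR-FRET (HTRF) read of secreted TNF-alpha. Quantitative HTS format.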

“And” between values parts separate entries of the source, which are not always exact repeats. Identical values can stand only once. Inconclusive results are not listed. The source made the active and inactive calls. Unless noted, calls come from the whole dose curve; as a rule, active = well fitted curve in the direction sought with a large enough effect; inconclusive = small, poorly fitted or top-dose-only effect, or another doubt; inactive = no such curve, though single readings can be large; an effect the other way counts as inactive or inconclusive. A value given as a limit tells only on which side of the number the result lay.

Retinoic acid receptor RXR-alpha (Homo sapiens), sequence (P19793 whole entry, looked up): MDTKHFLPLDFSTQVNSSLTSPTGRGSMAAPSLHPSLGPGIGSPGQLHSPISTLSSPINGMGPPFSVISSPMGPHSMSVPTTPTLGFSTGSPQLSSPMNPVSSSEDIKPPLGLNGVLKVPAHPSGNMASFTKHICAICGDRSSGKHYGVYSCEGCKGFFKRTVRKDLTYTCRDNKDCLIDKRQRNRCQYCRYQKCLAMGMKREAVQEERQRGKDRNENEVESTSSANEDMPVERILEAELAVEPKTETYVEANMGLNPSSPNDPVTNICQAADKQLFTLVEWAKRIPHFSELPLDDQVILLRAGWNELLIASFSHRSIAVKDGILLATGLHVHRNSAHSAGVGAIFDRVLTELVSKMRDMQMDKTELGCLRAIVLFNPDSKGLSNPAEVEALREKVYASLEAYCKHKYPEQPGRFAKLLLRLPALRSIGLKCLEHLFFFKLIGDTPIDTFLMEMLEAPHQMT
Tumor necrosis factor (Homo sapiens), sequence (P01375 whole entry, looked up): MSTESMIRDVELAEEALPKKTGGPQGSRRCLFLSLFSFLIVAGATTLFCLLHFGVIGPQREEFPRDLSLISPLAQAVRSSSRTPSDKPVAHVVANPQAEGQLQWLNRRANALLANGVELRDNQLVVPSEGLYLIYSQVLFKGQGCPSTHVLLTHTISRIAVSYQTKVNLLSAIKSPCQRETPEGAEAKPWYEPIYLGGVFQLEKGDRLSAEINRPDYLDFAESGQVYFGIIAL
Thyroid hormone receptor beta (Homo sapiens), sequence (P10828 whole entry, looked up): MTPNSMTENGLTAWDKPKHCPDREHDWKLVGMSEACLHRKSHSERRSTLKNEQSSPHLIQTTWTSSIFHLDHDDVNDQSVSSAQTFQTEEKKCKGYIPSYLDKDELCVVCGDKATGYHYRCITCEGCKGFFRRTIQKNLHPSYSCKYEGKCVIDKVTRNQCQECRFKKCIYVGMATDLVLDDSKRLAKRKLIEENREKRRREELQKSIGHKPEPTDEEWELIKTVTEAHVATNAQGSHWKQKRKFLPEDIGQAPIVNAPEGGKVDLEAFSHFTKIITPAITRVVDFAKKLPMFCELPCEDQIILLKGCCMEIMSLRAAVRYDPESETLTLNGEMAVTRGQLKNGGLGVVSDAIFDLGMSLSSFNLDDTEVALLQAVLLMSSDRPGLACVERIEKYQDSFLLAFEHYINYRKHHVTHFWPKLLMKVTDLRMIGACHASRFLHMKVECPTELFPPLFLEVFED

Consider `CC(C)(C)c1ccccc1O`, for which the Potency in test [1] was > 92 µM (inactive). The Potency entry in test [2], in [6], in [7], in test [8], in [9] and in [10] was “inactive” throughout. Also, the Potency result in [11], in test [12], in test [13], in test [14] and in [16] was “inactive” throughout. The call in test [3], in test [5] and in [20] was inactive. For the same compound, in test [4], the caspase-3 activation is -1.03% (inactive). Further, the max response was -1.25% and -13.7% in test [15]; -15.4% and -14.5% in test [17]; 2.54% (inactive) and -7.07% (inactive) in test [18]. In addition, the activity change % (negative = inhibition) in test [19] was 3.5% (inactive) and 10.7% (inactive).
Regarding `BrC(Br)Br`, the Potency in [1] is > 92 µM (inactive). Besides, the Potency entry in test [2], in test [6], in [7], in test [8], in test [9] and in test [10] was “inactive” in each case. Moreover, the Potency result in [11], in test [12], in [13], in test [14] and in test [16] was “inactive” each time. The call in test [3], in [5] and in test [20] was inactive. The caspase-3 activation in test [4] is -0.161% (inactive). The results for the max response in [15], in [17] and in test [18] were 0.74%, -5.42% and 20% (inactive), respectively. The activity change % (negative = inhibition) in [19] was -8.09% (inactive).
In the case of `O=C(O)C(Cl)Br` (stereo not given), in [1], the Potency was > 92 µM (inactive). In addition, the Potency result in test [2], in test [6], in test [7], in test [8], in test [9] and in [10] was “inactive” each time. The Potency result in test [11], in test [12], in test [13] and in test [14] was “inactive” each time. Besides, the result in [3], in [5] and in [20] was inactive. Besides, the caspase-3 activation in test [4] was -0.427% (inactive). Besides, the values for the max response in test [15], in test [17] and in test [18] were -0.567%, -6.53% and 0.341% (inactive), respectively. In addition, the activity change % (negative = inhibition) in test [19] is 7.08% (inactive).
Regarding `CCC#N`, the Potency in test [1] was > 92 µM (inactive). Moreover, the Potency entry in test [2], in [6], in test [7], in test [8], in test [9] and in test [10] was “inactive” throughout. The Potency result in test [11], in test [12], in test [13], in test [14] and in test [16] was “inactive” each time. Also, the compound was called inactive in test [3], in test [5] and in test [20]. Also, the caspase-3 activation in [4] is -0.741% (inactive). The figures for the max response in test [15], in [17] and in [18] were 3.48%, 15.9% and 10.5% (inactive), respectively. In addition, the activity change % (negative = inhibition) in [19] is -12.3% (inactive).
As to `COC(C)(C)C`, in test [1], the Potency was > 92 µM (inactive). For the same compound, the Potency entry in [2], in test [6], in test [7], in test [8], in test [9] and in [10] was “inactive” in each case. Further, the Potency result in test [11], in test [12], in [13], in test [14] and in test [16] was “inactive” in each case. The compound was called inactive in test [3], in test [5] and in test [20]. Moreover, the max response in test [15] was 9.16%; in test [17], -12.9%; in test [18] it was 6.43% (inactive). The activity change % (negative = inhibition) in test [19] was -17.3% (inactive).
For `Nc1c(Br)cc([N+](=O)[O-])cc1[N+](=O)[O-]`, the Potency in [1] was > 92 µM (inactive). Further, the compound was called inactive in test [3] and in test [5]. Moreover, the Potency entry in [7], in test [8], in [9], in test [10], in test [11] and in [13] was “inactive” in each case. The Potency entry in test [14] and in test [16] was “inactive” throughout. Moreover, the max response in [15] was -9.23%.
In the case of `Cc1coc2c1CCC(C)C2` (stereo not given), the Potency in test [1] was > 92 µM (inactive). For the same compound, the Potency entry in [2], in [6], in test [7], in test [8], in [9] and in test [10] was “inactive” throughout. For the same compound, the Potency entry in test [11], in test [12], in [13], in [14] and in test [16] was “inactive” throughout. For the same compound, the call in test [3], in [5] and in test [20] was inactive. Further, in test [4], the caspase-3 activation was 0.203% (inactive). Also, the figures for the max response in test [15], in [17] and in [18] were -8.64%, -8.18% and -0.116% (inactive), respectively. For the same compound, in test [19], the activity change % (negative = inhibition) is 22.1% (inactive).
